“And” between values parts separate entries of the source, which are not always exact repeats. Equal entries are not always repeated. Results filed as inconclusive are left out. Entries that show only a call come without a potency. The source made the active and inactive calls. Calls come from the whole dose curve.
Test: qHTS assay for small molecule agonists of the p53 signaling pathway (AID 651631); note: nearly all actives have a fitted effect of over 15% in size
Details: HCT-116 p53RE-bla reporter, beta-lactamase FRET ratio, 16 h; series mostly up to 73.3 µM
Description: U.S. Tox21 Program National Center for Advancing Translational Sciences [NCATS] NIH Chemical Genomics Center [NCGC] U.S. Environmental Protection Agency [EPA] National Institutes of Environmental Health Sciences [NIEHS] National Toxicology Program [NTP] U.S. Food and Drug Administration [FDA] Tox21 Assay Overview: p53, a tumor suppressor protein, is activated following cellular insult, including DNA damage and other cellular stresses. The activation of p53 regulates cell fate by inducing DNA repair, cell cycle arrest, apoptosis, or cellular senescence. The activation of p53, therefore, is a good indicator of DNA damage and other cellular stresses. The CellSensor p53RE-bla HCT-116 cell line (Invitrogen) contains a stably integrated beta-lactamase reporter gene under control of the p53 response elements. The activation of the reporter gene under culture conditions can be detected by fluorescence intensity. This cell line was used to screen the Tox21 compound library in a 1536-well plate format and to identify agonists that activate the p53 signaling pathway.
Tox21 Assay Protocol Summary: The p53RE-bla cells were dispensed at 4,000 cells/5 ul/well in 1536-well black wall/clear bottom plates using a Multidrop dispenser. After the assay plates were incubated at a 37 C/5% CO2 incubator for 5 hours, 23 nL of compounds dissolved in DMSO, positive controls or DMSO only was transferred to the assay plate by a pin tool. The plates were incubated at 37 C for 16 hours. After 1 uL of LiveBLAzerTM B/G FRET substrate was added using a Flying Reagent Dispenser, the plates were incubated at room temperature for 2 hours, and fluorescence intensity was measured by an Envision plate reader.
Potency is the fitted concentration of half-maximal effect.

Row | SMILES | Potency
1 | O=C(Cc1ccccc1)OCCc1ccccc1 | inactive
2 | CCC(C)Cl (stereo not given) | inactive
3 | CCOP(=S)(S)OCC | inactive
4 | CC(Cc1ccccc1)NCc1ccccc1Cl (stereo not given) | inactive
5 | CNC(=O)Oc1cccc(N=CN(C)C)c1 | inactive
6 | O=S(=O)(Cl)Cl | inactive
7 | Oc1cccc(Cl)c1 | inactive
8 | O=C(O)c1cc(I)cc(I)c1I | inactive
9 | OC[P+](CO)(CO)CO | inactive
10 | COc1cc(CC(C)N)c(OC)cc1Br (stereo not given) | inactive
11 | COc1ccccc1N1CCNCC1 | inactive
12 | N#CC(C#N)=C(C#N)C#N | inactive
13 | CC1(C)CC(=O)CC(C)(C)N1[O] | inactive
14 | O=C(O)C(F)(F)C(F)(F)C(F)(F)C(F)(F)C(F)(F)F | inactive
15 | CCCC1CCCCN1 (stereo not given) | inactive
16 | CCCSP(=S)(OCC)Oc1ccc(SC)cc1 (stereo not given) | inactive
17 | OCC1CO1 (stereo not given) | inactive
18 | Cc1nnc(-c2ccccc2)c(=O)n1N | inactive
19 | O=C1CC[C@@]2(O)[C@H]3Cc4ccc(O)c5c4[C@@]2(CCN3CC2CC2)[C@H]1O5 | inactive
20 | C[N+]1(CCF)[C@@H]2CC[C@H]1CC(OC(=O)C(O)(c1ccccc1)c1ccccc1)C2 (stereo not given in full) | inactive

Row | SMILES | Potency
21 | c1ccc2c(c1)sc1ccccc12 | inactive
22 | Cc1ccccc1 | inactive
23 | C=CCOCC1CO1 (stereo not given) | inactive
24 | N#CC1(N=NC2(C#N)CCCCC2)CCCCC1 | inactive
25 | CCCCC#N | inactive
26 | NC(=S)c1c(Cl)cccc1Cl | inactive
27 | COC1=CC(=O)O[C@@H](/C=C/c2ccc3c(c2)OCO3)C1 | inactive
28 | COc1ccc(C(O)(c2cncnc2)C2CC2)cc1 (stereo not given) | inactive
29 | CCOC(=O)C1OC1(C)c1ccccc1 (stereo not given) | inactive
30 | C=CCc1ccc(OC(=O)Cc2ccccc2)c(OC)c1 | inactive
31 | CC(C)OC(=O)Cc1ccccc1 | inactive
32 | CCCCCCCCP(=O)(O)O | inactive
33 | O=[N+]([O-])O[C@H]1CO[C@H]2[C@@H]1OC[C@H]2O[N+](=O)[O-] | inactive
34 | CCCN(CCC)c1c([N+](=O)[O-])cc(C(C)C)cc1[N+](=O)[O-] | inactive
35 | CCCCCCCCCCCCN(C)C | inactive
36 | C=CCc1ccccc1O | inactive
37 | CCCCCCCCn1sccc1=O | 12.2 µM (active) and 25.5 µM (active)
38 | Nc1cccc2ccccc12 | inactive
39 | O=C(O)c1cc(Cl)ccc1Cl | inactive
40 | CC(C)(C)NCC(O)c1cc(Cl)c(N)c(C(F)(F)F)c1 (stereo not given) | inactive
